# From PubChem BioAssay (NCI)
# This is part of a sample that, as a whole, favours compounds with a hit. Of some 83,000 tested, about 20% had one in any assay.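 Values shown are percent growth following 48 h exposure of cells in 96-well plates to a single concentration of compound; below 10 was considered active.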 A number with no mark means an inactive call. Active and inactive are the calls of the source.
# Experiments:
# Experiment in all cases: NCI-60 one-dose screen, 48 h (100 = growth as untreated, 0 = no growth, -100 = all killed)
# Settings in all cases: 10 µM unless noted
# HCT-15 colon = system: HCT-15 colon
# HT29 colon = system: HT29 colon
# SNB-75 CNS = system: SNB-75 CNS
# U251 CNS = system: U251 CNS
# PC-3 prostate = system: PC-3 prostate
# SK-MEL-5 melanoma = system: SK-MEL-5 melanoma
# UACC-62 melanoma = system: UACC-62 melanoma
# LOX IMVI melanoma = system: LOX IMVI melanoma
# SK-MEL-2 melanoma = system: SK-MEL-2 melanoma
# EKVX NSCLC = system: EKVX NSCLC
# SN12C renal = system: SN12C renal
# UO-31 renal = system: UO-31 renal
# TK-10 renal = system: TK-10 renal
# ACHN renal = system: ACHN renal
# CAKI-1 renal = system: CAKI-1 renal
# A498 renal = system: A498 renal
# CCRF-CEM leukemia = system: CCRF-CEM leukemia
# MOLT-4 leukemia = system: MOLT-4 leukemia
# SK-MEL-28 melanoma = system: SK-MEL-28 melanoma
Structure (SMILES),growth (HCT-15 colon),growth (HT29 colon),growth (SNB-75 CNS),growth (U251 CNS),growth (PC-3 prostate),growth (SK-MEL-5 melanoma),growth (UACC-62 melanoma),growth (LOX IMVI melanoma),growth (SK-MEL-2 melanoma),growth (EKVX NSCLC) [%],growth (SN12C renal),growth (UO-31 renal),growth (TK-10 renal),growth (ACHN renal),growth (CAKI-1 renal),growth (A498 renal),growth (CCRF-CEM leukemia),growth (MOLT-4 leukemia),growth (SK-MEL-28 melanoma)
CC(C)[C@H](CN)NC[C@H](C)NS(=O)(=O)c1ccc(C(C)(C)C)cc1,99.3%,65.5%,84.2%,87.1%,83.5%,86.8%,111%,99.9%,101%,90,99.8%,77.1%,93.8%,103%,94.1%,107%,91.5%,92.6%,
Cc1ccccc1CNc1ncnc2[nH]ncc12,108%,103%,94.8%,99.8%,311%,106%,,95%,,71.6,112%,37%,83.8%,87.2%,69%,93.9%,146%,-58.2% (active),136%
COc1ccc2c(c1)CCCC21C(=O)Nc2c(Cl)cccc21 (stereo not drawn),85%,21.1%,41%,54.1%,74.4%,76.8%,58%,71.3%,43%,91,82.6%,,95.4%,85.1%,54.9%,79.6%,60.9%,52.1%,64.7%
CC(=O)c1cc(C(=O)c2ccc3c(c2)Sc2ccccc2N3)c2c(C)cccn12,15.8%,12%,24.3%,13.6%,26.8%,8.21% (active),26.3%,14.1%,,38.1,35.5%,34.1%,56.9%,32.4%,,-5.33% (active),16.3%,12%,62.5%
O=C1CC2(O)CSc3nc(=O)cc(n32)N1 (stereo not drawn),96.5%,103%,98.4%,97.2%,93.9%,99.5%,102%,103%,,,96.9%,82.7%,106%,101%,92.5%,104%,101%,107%,104%
CC(=O)c1nn(-c2ccccc2)/c(=N\N=C\c2coc3ccc(F)cc3c2=O)s1,101%,108%,73.4%,100%,92.6%,98.3%,97.4%,95.2%,107%,81.6,97.6%,69.6%,163%,94%,82.3%,125%,97.2%,100%,111%
CCc1ccc(Nc2cc(C)c3ccc(O)cc3n2)cc1,70.7%,19.6%,57.8%,60.9%,62.2%,60.6%,30.8%,48.5%,,,77%,44.1%,74.1%,73.8%,53%,93.7%,68.9%,62.9%,95.6%
N=c1n(Cc2ccccc2)c(N)cc(=O)n1Cc1ccccc1,45.8%,26.8%,36.6%,25.4%,37.5%,2.83% (active),,14.2%,94.6%,,12.8%,13.4%,16.4%,4.21% (active),0.138% (active),40.6%,21.4%,-28.6% (active),60.8%
O=C(C(Br)C(Br)c1ccccc1)C(Br)C(Br)c1ccccc1 (stereo not drawn),-66.4% (active),-76% (active),60%,4.89% (active),-31.2% (active),2.03% (active),-83.5% (active),-79.1% (active),-28.7% (active),,-30.5% (active),-96.6% (active),-87.9% (active),-96% (active),,84.6%,-43.8% (active),-43.4% (active),-35.6% (active)
CC1(C)C(N(O)C(=O)Nc2ccc(Cl)cc2)N(c2ccc(Cl)cc2)C(=O)N1CC(=O)N/N=C/C=C/c1ccc([N+](=O)[O-])o1 (stereo not drawn),37.5%,-43% (active),9.93% (active),-14.4% (active),8.77% (active),-96.5% (active),-40.5% (active),0.58% (active),,29.8,-21.4% (active),12.8%,4.58% (active),9.18% (active),68%,,,-21.5% (active),-55.5% (active)
